Consider six compounds from PubChem BioAssay.

The source made the active and inactive calls.

Experiment [1] in a line: optical density shifts of acrAB sulA E. coli – strain DRC41, OD650, 48 h, E. coli filamentation inducer project, primary screen (AID 1152).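 Note: E. coli MC1000 strain DRC41 lacking acrAB efflux pump and sulA.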 To be noted: higher = more signal, called active from +8 up or from −8 down.
A short description of experiment [2]: probe aLefty1 binding on compound microarray – biochemical, small-molecule microarray, 635/667 nm fluorescence, primary screen (AID 1153).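 Note: score merges spot fluorescence with signal-to-noise ratio from the scanned slide images.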 The following applies: higher = more signal.
Experiment [3] can be described thus: plasmodial surface anion channel blockers, osmotic lysis – cell-based, P. falciparum Indochina, OD700, 1 h, primary screen (AID 1154). To be noted: P. falciparum Indochina infected RBC osmotic lysis, higher = more signal, called active from +8 up or from −8 down.
Experiment [4] is described as follows: plasmodial surface anion channel blockers, osmotic lysis – cell-based, P. falciparum Indochina, OD700, 2 h, primary screen (AID 1155).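 Note: lysis reports solute entry through the parasite surface anion channel PSAC.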 To be noted: P. falciparum Indochina infected erythrocytes, higher = more signal, called active from +8 up or from −8 down.
Experiment [5] is described as follows: changes in parasitized red cell lysis, either direction – P. falciparum Indochina, OD700, 3 h, PSAC antagonist project, primary screen (AID 1156). To be noted: P. falciparum-infected erythrocytes, osmotic lysis, higher = more signal, called active from +8 up or from −8 down.
A short description of experiment [6]: plasmodial surface anion channel blockers, osmotic lysis – cell-based, P. falciparum Indochina, OD700, 18 h, primary screen (AID 1157). To be noted: P. falciparum Indochina infected erythrocytes, osmotic lysis OD700, 18 h; higher = more signal, called active from +8 up or from −8 down.
Experiment [7] in a line: S6 kinase pathway phospho-S6 level changes – cell-based, A549, cytoblot, luminescence, serum-stimulated, primary screen (AID 1158).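 Note: serum-stimulated A549 lung adenocarcinoma cells; signal is phosphorylated S6 detected by cytoblot immunostaining with HRP secondary.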 To be noted: 5 h, higher = more signal.
In experiment [8] the target is NADPH oxidase 2 (Homo sapiens) (UniProt P04839). As to the kind of experiment: compounds shifting NOX2 Amplex Red fluorescence – cell-based, HEK293-NOX2, PMA-stimulated, NOX inhibitor project, primary screen (AID 1159). Note: test concentration not given here. The following applies: 45 min, higher = more signal, called active from +8 up or from −8 down.
Chain of NADPH oxidase 2 (Homo sapiens) (P04839 whole entry, looked up): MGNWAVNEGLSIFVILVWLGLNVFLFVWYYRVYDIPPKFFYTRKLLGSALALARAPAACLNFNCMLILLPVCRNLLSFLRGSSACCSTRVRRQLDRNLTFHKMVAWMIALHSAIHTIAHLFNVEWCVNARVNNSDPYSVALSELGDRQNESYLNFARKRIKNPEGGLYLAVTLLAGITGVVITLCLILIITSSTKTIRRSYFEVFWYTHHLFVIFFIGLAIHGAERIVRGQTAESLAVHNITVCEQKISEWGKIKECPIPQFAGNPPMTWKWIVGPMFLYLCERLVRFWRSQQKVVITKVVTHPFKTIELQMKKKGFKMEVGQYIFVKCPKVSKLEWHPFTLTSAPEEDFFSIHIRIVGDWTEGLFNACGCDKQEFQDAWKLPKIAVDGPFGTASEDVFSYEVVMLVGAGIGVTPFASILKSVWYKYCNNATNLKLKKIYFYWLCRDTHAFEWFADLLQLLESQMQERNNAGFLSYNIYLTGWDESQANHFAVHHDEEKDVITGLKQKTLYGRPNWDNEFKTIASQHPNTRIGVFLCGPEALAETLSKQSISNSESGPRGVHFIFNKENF
Experiment [9] has as its target NADPH oxidase 4 (Homo sapiens) (UniProt Q9NPH5). Briefly: compounds shifting NOX4 Amplex Red fluorescence – cell-based, HEK293-NOX4, tetracycline-induced, NOX inhibitor project, primary screen (AID 1160). The following applies: HEK293-NOX4, Amplex Red H2O2 fluorescence, 45 min; higher = more signal, called active from +8 up or from −8 down.
Experiment [10] has as its target NADPH oxidase 5 (Homo sapiens) (UniProt Q96PH1). As to the kind of experiment: compounds shifting NOX5 Amplex Red fluorescence – cell-based, HEK293-NOX5, NOX inhibitor project, primary screen (AID 1161). To be noted: HEK293-NOX5, ionomycin, 45 min, higher = more signal.
The nature of experiment [11]: compound effects on lung adenocarcinoma cell viability – A549, calcein-AM fluorescence, 48 h, basal, profiling panel (AID 1162). Note: test concentration not given here. To be noted: higher = more signal.
The nature of experiment [12]: compound effects on differentiated 3T3-L1 adipocyte viability – cell-based, 3T3-L1 adipocytes, calcein-AM fluorescence, 48 h, basal, profiling panel (AID 1163). Note: test concentration not given here. To be noted: 3T3-L1 adipocytes viability, higher = more signal.
Experiment [13] can be described thus: compound effects on hepatocellular carcinoma cell viability – HepG2, calcein-AM fluorescence, 48 h, basal, profiling panel (AID 1164). Note: test concentration not given here. The following applies: higher = more signal.
Experiment [14] in a line: compound effects on multiple myeloma cell viability – MM1S, calcein-AM fluorescence, 48 h, basal, profiling panel (AID 1165).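 Note: viability of MM1S multiple myeloma cells under basal unstimulated conditions; test concentration not given here.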 To be noted: higher = more signal.
Experiment [15] can be described thus: calcein-AM signal in unstimulated myeloma cells – cell-based, calcein-AM fluorescence, 48 h, PK04 Diversity Set, profiling panel (AID 1166).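 Note: cells grown under basal conditions without added stimulus; test concentration not given here.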 The following applies: RPMI8226 myeloma viability, higher = more signal.
The nature of experiment [16]: JC-1 mitochondrial signal, unstimulated HepG2 cells – cell-based, JC-1 fluorescence, 24 h, 100 nL compound, profiling panel (AID 1167). Note: test concentration not given here. The following applies: HepG2 mitochondrial potential, higher = more signal.
Experiment [17] in a line: JC-1 mitochondrial signal, unstimulated adipocytes – cell-based, JC-1 fluorescence, 3T3-L1 adipocytes, 24 h, 100 nL compound, profiling panel (AID 1168). Note: test concentration not given here. The following applies: JC-1 mitochondrial fluorescence, higher = more signal, called active from +8 up or from −8 down.
Experiment [18] is described as follows: JC-1 mitochondrial signal, unstimulated myeloma cells – cell-based, JC-1 fluorescence, RPMI8226, 24 h, 100 nL compound, profiling panel (AID 1169). Note: test concentration not given here. The following applies: JC-1 mitochondrial potential fluorescence, higher = more signal.
Experiment [19] can be described thus: JC-1 mitochondrial signal, unstimulated MM1S myeloma – cell-based, JC-1 fluorescence, 24 h, 100 nL compound, profiling panel (AID 1170). Note: test concentration not given here. The following applies: MM1S mitochondrial potential, higher = more signal.
Experiment [20] in a line: resazurin metabolic signal in A549 cells – cell-based, resazurin fluorescence, 24 h, PK04 Diversity Set, profiling panel (AID 1171). Note: test concentration not given here. To be noted: A549 viability, higher = more signal, called active from +8 up or from −8 down. Background: Resazurin is reduced to fluorescent resorufin, in cell work by metabolically active cells.

Chain of NADPH oxidase 4 (Homo sapiens) (Q9NPH5 whole entry, looked up): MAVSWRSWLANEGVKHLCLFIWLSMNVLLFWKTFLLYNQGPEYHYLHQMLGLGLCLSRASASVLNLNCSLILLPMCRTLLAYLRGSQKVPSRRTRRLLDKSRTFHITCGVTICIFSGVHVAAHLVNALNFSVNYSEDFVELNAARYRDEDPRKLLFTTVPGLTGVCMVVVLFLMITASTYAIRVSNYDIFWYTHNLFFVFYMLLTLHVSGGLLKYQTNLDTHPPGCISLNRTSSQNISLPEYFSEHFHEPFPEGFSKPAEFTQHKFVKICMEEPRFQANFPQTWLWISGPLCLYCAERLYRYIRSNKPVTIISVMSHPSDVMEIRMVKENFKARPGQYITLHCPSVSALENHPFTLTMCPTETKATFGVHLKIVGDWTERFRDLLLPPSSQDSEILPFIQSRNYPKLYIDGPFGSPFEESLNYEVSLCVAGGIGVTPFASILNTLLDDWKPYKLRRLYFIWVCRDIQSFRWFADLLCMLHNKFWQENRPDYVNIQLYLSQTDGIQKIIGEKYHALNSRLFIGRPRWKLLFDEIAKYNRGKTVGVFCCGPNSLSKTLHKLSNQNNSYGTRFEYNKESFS
Chain of NADPH oxidase 5 (Homo sapiens) (Q96PH1 whole entry, looked up): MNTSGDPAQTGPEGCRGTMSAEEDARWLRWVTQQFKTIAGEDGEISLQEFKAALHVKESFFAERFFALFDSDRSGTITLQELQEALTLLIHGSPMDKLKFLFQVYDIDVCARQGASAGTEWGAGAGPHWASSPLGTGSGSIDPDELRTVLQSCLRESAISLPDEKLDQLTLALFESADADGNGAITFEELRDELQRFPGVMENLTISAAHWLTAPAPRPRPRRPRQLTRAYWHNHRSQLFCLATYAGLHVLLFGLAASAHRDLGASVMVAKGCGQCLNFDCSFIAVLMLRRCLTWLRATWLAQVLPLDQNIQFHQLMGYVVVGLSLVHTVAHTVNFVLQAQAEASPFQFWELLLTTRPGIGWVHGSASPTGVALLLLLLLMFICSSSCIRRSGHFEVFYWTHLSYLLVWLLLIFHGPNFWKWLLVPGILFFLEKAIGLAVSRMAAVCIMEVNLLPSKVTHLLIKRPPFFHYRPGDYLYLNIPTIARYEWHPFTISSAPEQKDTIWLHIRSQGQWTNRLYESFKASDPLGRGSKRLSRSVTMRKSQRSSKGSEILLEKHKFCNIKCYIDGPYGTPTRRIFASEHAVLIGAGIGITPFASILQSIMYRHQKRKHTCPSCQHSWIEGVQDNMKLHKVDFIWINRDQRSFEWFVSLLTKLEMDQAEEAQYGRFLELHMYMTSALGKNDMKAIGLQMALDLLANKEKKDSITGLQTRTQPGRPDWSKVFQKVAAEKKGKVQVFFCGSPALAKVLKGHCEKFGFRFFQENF

Regarding `COC(=O)CC=C[C@@H](C)[C@@H](C=NO[C@@H]1O[C@H](COC(C)=O)[C@@H](OC(C)=O)[C@H](OC(C)=O)[C@H]1OC(C)=O)OC`, the z-score was -0.477 (inactive) in experiment [1]; 0.683 (inactive) in experiment [3]; 0.547 (inactive) in experiment [4]; -0.193 (inactive) in experiment [5]; 0.416 (inactive) in [6]; -0.474 in experiment [7]. Moreover, the z-score was 1.26 (inactive) in experiment [8]; 0.729 (inactive) in [9]; 0.688 in experiment [10]; -0.999 in experiment [11]; -0.351 in experiment [12]; 0.2 in experiment [13]. In addition, the z-score in [14] was -0.171; in experiment [15] it was 0.418; in [16], -0.699; in experiment [17], -1.19 (inactive); in experiment [18] it was 0.128; in [19], -0.0985. For the same compound, the z-score in experiment [20] was 1 (inactive). The compound also showed a composite z-score in [2] of 0.142.
For `CCCCC#C[C@@H]1C=C[C@H](Oc2ccc(C(=O)OC)cc2)[C@@H](COC(=O)OCC)O1`, the z-score in experiment [1] was 0.0015 (inactive); in experiment [3], 5.53 (inactive); in experiment [4], 1.38 (inactive); in experiment [5], 0.77 (inactive); in experiment [6] it was 0.0033 (inactive); in experiment [7], 0.164. In addition, the z-score was 1.82 (inactive) in experiment [8]; 0.725 (inactive) in [9]; 1.03 in [10]; -1.07 in experiment [11]; 0.416 in experiment [12]; -3.26 in experiment [13]. Moreover, the z-score in [14] is -3.56; in [15], -3.46; in [16], -0.918; in [17] it was 0.281 (inactive); in experiment [18], -0.614; in [19], -1.95. In addition, in experiment [20], the z-score was 0.313 (inactive). Also, in [2], the composite z-score is -0.0559.
With `COC(=O)[C@@H]1CC[C@@H](C)[C@H](c2ccc(Br)cc2)N1`, the z-score is -0.394 (inactive) in experiment [1]; 0.121 (inactive) in experiment [3]; -0.0391 (inactive) in [4]; -0.242 (inactive) in [5]; -0.191 (inactive) in [6]; 0.333 in experiment [7]. The z-score in experiment [8] is -3.29 (inactive); in experiment [9], -0.185 (inactive); in experiment [10], -0.781; in experiment [11] it was 0.376; in experiment [12] it was 0.931; in experiment [13], 0.232. The z-score in experiment [14] is -0.749; in experiment [15], 0.628; in experiment [16] it was 0.307; in [17], -0.00943 (inactive); in experiment [18] it was 0.273; in experiment [19] it was 1.23. For the same compound, the z-score in experiment [20] is 0.316 (inactive). The same compound came in with a composite z-score in experiment [2] of 0.0962.
On to `COCOc1ccc(Br)cc1C(=O)[C@@H]1O[C@H]1c1cccc(OC)c1`, for which the z-score in experiment [1] was 0.467 (inactive); in experiment [3] it was 5.75 (inactive); in experiment [4], 1.12 (inactive); in [5], -0.23 (inactive); in experiment [6], 0.248 (inactive); in experiment [7], -0.291. In addition, the z-score in experiment [8] was 1 (inactive); in [9], -0.575 (inactive); in [10], -1.92; in experiment [11], 0.131; in experiment [12], 0.314; in experiment [13] it was -0.418. In addition, the z-score in experiment [14] was -2.86; in [15] it was -1.51; in experiment [16], -1.39; in experiment [17], -0.276 (inactive); in experiment [18], -0.724; in experiment [19], -0.261. Moreover, the z-score in [20] was -0.486 (inactive). Also, the composite z-score in experiment [2] is -0.0662.
As for `CCOC(=O)[C@H](CC(C)C)NC(=O)CCC1CC(OC(=O)NCc2cccc3ccccc23)CC2(CCCC(COC(=O)NCCOc3ccccc3)O2)O1` (stereo not given in full), the z-score in experiment [1] was 0.288 (inactive); in experiment [3], -1.67 (inactive); in [4], -0.658 (inactive); in experiment [5] it was -2.05 (inactive); in experiment [6] it was -0.391 (inactive); in experiment [7] it was -0.305. The z-score in experiment [8] was 0.711 (inactive); in experiment [9], 0.635 (inactive); in experiment [10], 0.534; in experiment [11], 2.15; in experiment [12] it was 0.519; in experiment [13], 0.335. For the same compound, the z-score in experiment [14] was -1.32; in [15] it was -0.273; in [16], 1; in experiment [17], 0.661 (inactive); in experiment [18], -0.763; in experiment [19], -0.985. Also, the z-score in experiment [20] is 1.33 (inactive). Also, the composite z-score in [2] is -0.372.
`CC(C)=NO[C@H](C)c1cn([C@H](CO)Cc2ccccc2)nn1`: the z-score was -2.06 (inactive) in experiment [1]; 0.29 (inactive) in experiment [3]; 0.0191 (inactive) in [4]; -0.188 (inactive) in experiment [5]; 0.269 (inactive) in experiment [6]; 0.225 in experiment [7]. In addition, the z-score in experiment [8] is 0.849 (inactive); in experiment [9] it was -0.311 (inactive); in [10], -0.281; in [11], 0.373; in [12], 0.232; in [13] it was -0.121. In addition, the z-score in [14] was -0.0735; in [15] it was -0.33; in experiment [16] it was -0.312; in experiment [17], -0.41 (inactive); in experiment [18] it was 0.155; in [19] it was 1.11. In [20], the z-score was 0.268 (inactive). Also, the composite z-score in [2] was -0.142.
